High-throughput results from PubChem.
Anthrax LF prot: blocks Bacillus anthracis lethal factor protease; P15917; multiplex microsphere protease cleavage assay, LF; inhibition, % at 10 µM; 360,000 tested, 0.12% active; AID 588501; note: plate controls were buffer without enzyme for full effect and enzyme alone for no effect
BoNT-A LC inh2: inhibitors of Botulinum neurotoxin A light chain protease. multiplex microsphere protease substrate cleavage, flow cytometry. inhibition, % at 10 µM. 360,000 tested, 0.17% active. AID 588499; note: plate controls were buffer without enzyme for full effect and enzyme alone for no effect
BoNT F protease: inhibitors of Botulinum neurotoxin F light chain protease; Multiplex microsphere protease cleavage assay, flow cytometry; inhibition, % at 10 µM; 360,000 tested, 0.22% active; AID 588497; in the data active = inhibition above about 35%, passing the limit was not always enough; inconclusive = no clear call, values can overlap the other calls; note: plate controls were buffer without enzyme for full effect and enzyme alone for no effect
Bead autofluor: compound fluorescence in toxin protease inhibitor counterscreen; AID 624483; fluorescence intensity (concentration not given with the values); 360,000 tested, 3.1% active; compound autofluorescence counterscreen, microsphere flow cytometry; stronger effect = higher value; in the data active = fluorescence intensity above about 16000; inconclusive = no clear call, values can overlap the other calls
MazF activator: MazEF (E. coli) toxin RNase activation; P0AE70; FAM/BHQ RNA-DNA oligo cleavage fluorescence, 5 h; activation, % at 20 µM; 350,000 tested, 0.32% active; AID 504720; in the data active = activation above about 50%
Target sequence (P0AE70 whole entry, looked up): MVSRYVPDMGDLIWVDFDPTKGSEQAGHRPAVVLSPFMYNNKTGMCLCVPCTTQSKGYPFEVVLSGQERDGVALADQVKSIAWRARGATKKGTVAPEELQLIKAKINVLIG
An asterisk follows results filed as active. The list is not random: actives were taken first. Their share in the collection is about 3.6%. Cut-off read from the data, not from the text of the source, unless noted: active = inhibition above about 30%; inconclusive = no clear call, values can overlap the other calls; inactive = below that.

Screening O=C(c1cc(-c2ccc(Cl)cc2)on1)N1CCOCC1 returned Anthrax LF prot -2, BoNT-A LC inh2 -3, BoNT F protease -2, Bead autofluor 21336* and MazF activator 3.
Screening O=C1[C@@H]2[C@H](Cc3ccc(O)cc3)N[C@]3(C(=O)Nc4ccccc43)[C@@H]2C(=O)N1c1ccc(F)cc1 returned Anthrax LF prot 15, BoNT-A LC inh2 -1, BoNT F protease 2 and Bead autofluor 9543.
Screening Cc1noc(C)c1C(=O)N1CCN(Cc2ccccc2)CC1 returned Anthrax LF prot 2, BoNT-A LC inh2 -3, BoNT F protease -23, Bead autofluor 5001 and MazF activator 0.
Cc1onc(-c2ccccc2Cl)c1C(=O)NCCn1c(C)cc2ccccc21 was read as Anthrax LF prot -138, BoNT-A LC inh2 59*, BoNT F protease -150, Bead autofluor 1177 and MazF activator -17.
`O=S(=O)(c1ccccc1)c1nc(-c2ccco2)oc1NCCN1CCOCC1` gave Anthrax LF prot -2, BoNT-A LC inh2 -2, BoNT F protease -2, Bead autofluor 23098* and MazF activator -2.
CN1CCC(n2nccc2N)CC1 was read as Anthrax LF prot 1, BoNT-A LC inh2 0, BoNT F protease -11, Bead autofluor 4630 and MazF activator 9.
For COc1ccc(NS(=O)(=O)c2ccc(C(=O)N(C)Cc3ccc(C)o3)cc2)cc1 the results were Anthrax LF prot 0, BoNT-A LC inh2 0, BoNT F protease -3, Bead autofluor 3436 and MazF activator 2.
Screening C/C(N)=C(/C#N)C(=O)CSc1nc2cc(Cl)ccc2s1 returned Anthrax LF prot 1, BoNT-A LC inh2 inconclusive, BoNT F protease -5, Bead autofluor 24839* and MazF activator -13.
Screening CC1(C(=O)NCC2CCCCC2)CCN1C(=O)Cc1ccc(-c2ccccc2)cc1 (stereo not given) returned Anthrax LF prot -4, BoNT-A LC inh2 0, BoNT F protease -1 and Bead autofluor 3724.
`O=C(CCN1C(=O)COc2ccccc21)NCCCN1CCc2ccccc2C1` gave Anthrax LF prot -4, BoNT-A LC inh2 -11, BoNT F protease -15, Bead autofluor 18721* and MazF activator 1.
Screening CCOc1ccc(Nc2nc(NCCN3CCOCC3)nc(OC)n2)cc1 returned Anthrax LF prot -3, BoNT-A LC inh2 inconclusive, BoNT F protease 0, Bead autofluor 22883* and MazF activator 7.
`Cc1ccc(Cl)c(OCC(=O)NCc2ccco2)c1` gave Anthrax LF prot -1, BoNT-A LC inh2 inconclusive, BoNT F protease -3, Bead autofluor 21508* and MazF activator 6.
O=C(CN1CCN(Cc2ccccc2)CC1)Nc1cccc(Br)c1 was read as Anthrax LF prot 0, BoNT-A LC inh2 -6, BoNT F protease -18, Bead autofluor 3644 and MazF activator 6.
Cn1c(CN2CCCC2)nc2cc(NC(=O)C3CCCCC3)ccc21 was read as Anthrax LF prot 1, BoNT-A LC inh2 0, BoNT F protease 0, Bead autofluor 17014* and MazF activator 2.
COc1cc(NC(=O)C2=C(C)OCCS2)c(Cl)cc1C(=O)NCCN(C)C was read as Anthrax LF prot -4, BoNT-A LC inh2 -1, BoNT F protease -1, Bead autofluor 3260 and MazF activator 3.
`O=C1/C(=C/c2ccccc2)SC(=S)N1C1CCS(=O)(=O)C1` (stereo not given) gave Anthrax LF prot 4, BoNT-A LC inh2 0, BoNT F protease 0, Bead autofluor 6643 and MazF activator 6.
`Cc1c(OCc2nn[nH]n2)ccc2c3c(c(=O)oc12)CCC(C)C3` (stereo not given) gave Anthrax LF prot -10, BoNT-A LC inh2 inconclusive, BoNT F protease -1, Bead autofluor 22299* and MazF activator -3.
For Cc1ccc(-c2nc(-c3cccnc3)no2)cc1 the results were Anthrax LF prot -2, BoNT-A LC inh2 0, BoNT F protease 9, Bead autofluor 4766 and MazF activator 3.
Screening CCOc1cc(NS(=O)(=O)c2ccc(NC(C)=O)cc2)c(OCC)cc1NC(=O)C(C)C returned Anthrax LF prot -8, BoNT-A LC inh2 3, BoNT F protease 6, Bead autofluor 20625* and MazF activator -3.
CC(=O)NCCn1c(SCC(=O)OCc2ccccc2)nc2ccccc2c1=O was read as Anthrax LF prot 15, BoNT-A LC inh2 5, BoNT F protease 18, Bead autofluor 6113 and MazF activator 7.
Screening COc1ccc(C(CNC(=O)c2cc(C)oc2C)N2CCOCC2)cc1 (stereo not given) returned Anthrax LF prot 1, BoNT-A LC inh2 1, BoNT F protease 6, Bead autofluor 16136* and MazF activator -19.
